High-throughput results as filed in PubChem.
Nrf2 inh = Nrf2 qHTS screen for inhibitors; A549 ARE-Fluc reporter, luciferase luminescence, 18-24 h; Potency, µM (top dose mostly 46 µM), without a hit: at the top dose activity change, negative = inhibition, actives largely listed as inhibitors; 360,000 compounds, 2.1% hits; AID 504444, 2011; further: potency means the concentration at half of the fitted maximal effect; on the % scale 0 is the no-effect control and ±100 the full control effect; nearly all actives have a fitted effect of over 60% in size
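Nrf2 activity is the BugLite luminescence, read 15 min after reagent at room temperature, following CellTiter-Fluor cytotoxicity readout (30 min, 37C). Compound titrations were applied for 18-24 h to 5000 A549 ARE_Fluc cells/well in 5% FBS OPTI-MEM.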
p53 reactivation = qHTS assay for re-activators of p53 using a Luc reporter; H1299 p53-A138V BP100-luciferase reporter, luminescence, 24 h; Potency, µM (top dose mostly 92.2 µM), inactives show top-dose activity change, positive = activation, most hits filed as activators; 320,000 compounds, 0.063% hits; AID 504706, 2011; further: potency means the concentration at half of the fitted maximal effect; % of control where 0% means no effect; nearly all actives have a fitted effect of over 45% in size
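p53-null H1299 cells stably carrying temperature-sensitive p53-A138V and a BP100-luciferase reporter were pinned with compounds (4-point, 1:5 series) and held 24 hrs at 37 deg C. Luminescence was read 10 min after detection reagent.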
A549 tox = Nrf2 qHTS screen for inhibitors: counterscreen for cytotoxicity; 390,000 compounds, 0.16% hits; Potency, µM (doses to about 46 µM), for the others: at the top dose activity change, negative = cytotoxicity, usual class: inhibitors; A549 ARE-Fluc cells, CellTiter-Fluor viability, 18-24 h; further: potency means the concentration at half of the fitted maximal effect; on the % scale 0 is the no-effect control and ±100 the full control effect
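A549 ARE-Fluc cells in 5% FBS OPTI-MEM, 5000 cells/well, rested 2 h then exposed to compounds in concentration-response for 18-24 h at 37 °C. Viability by CellTiter-Fluor fluorescence (Ex 405/Em 525) after 30 min; luciferase luminescence (BugLite, 15 min, RT) read afterwards.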
IL2 activator = qHTS of IL-2 Activators | activation, % (series mostly up to about 46 µM) | 360,000 compounds, 0.065% hits | IL-2 activation reporter assay, cell-based qHTS; stimulated with anti-CD3/CD4/CD28 beads; in transgenic mouse T cells | AID 652025, 2013; in the data active means activation above about 50%; inconclusive means mostly about 30% to 49%; further: 0% is about no effect
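Unstimulated transgenic mouse T cells, 750 per well, received compound and, after 60 minutes, anti-CD3/anti-CD4 bead plus anti-CD28 stimulation. EGFP and DsRed were quantified after 18 hours.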
Nrf2 ARE act = qHTS of Nrf2 Activators. AREc32 ARE-luciferase reporter (MCF7-derived line), luminescence, 24 h. Potency, µM (top dose mostly 46.1 µM), without a hit: at the top dose activation, actives largely listed as activators. 410,000 compounds, 0.31% hits. AID 624171, 2012; further: potency means the concentration at half of the fitted maximal effect; % of control where 0% means no effect; nearly all actives have a fitted effect of over 65% in size
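Luminescent ARE reporter assay in AREc32_Fluc cells: overnight plating at 37 deg C, 24 hr compound incubation, Steady-Glo added, 30 min RT before reading.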
BRCA1 expr up = qHTS Assay to Identify Small Molecule Activators of BRCA1 Expression; Potency, µM (highest dose often 46.1 µM), for the others: top-dose activation, usual class: activators; MCF7-BRCA1-FFLuc reporter, luminescence, 48 h; response scale: scaled: vehicle 0%, 10 µM genistein 100%; 380,000 compounds, 1.1% hits; further: potency means the concentration at half of the fitted maximal effect; nearly all actives have a fitted effect of over 80% in size
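Cells: MCF7-BRCA1-FFLuc, 2000/well. Exposure: 48 h, 37 °C, 5% CO2. Read: luminescence, 15 min post-substrate. Controls: genistein 10 microM (maximal activation), DMSO (neutral).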
* = called active by the depositor; ? = inconclusive; · = no result shown; [ ] = remark or other dose. Only some compounds are listed: those with a hit (about 3.2% of all), similar ones and a draw of the others. Unless noted, the call rests on the fitted dose curve; in most records, active means well fitted curve in the direction sought with a large enough effect; inconclusive means small, poorly fitted or top-dose-only effect, or another doubt; inactive means no such curve, though single readings can be large; an effect the other way counts as inactive or inconclusive.

SMILES | Nrf2 inh | p53 reactivation | A549 tox | IL2 activator | Nrf2 ARE act | BRCA1 expr up
Cc1nn(CCc2nn[nH]n2)c2nc(-c3ccc(Br)cc3)cc(C(F)(F)F)c12 | 21µM* | 4% | ? | 2 | 0% | -83%
Cc1ccc(CSc2nc(=O)c3c(C)cc(C)nc3n2C2CC2)cc1 | · | · | 18% | · | -2% | ·
CN(C)c1ccc(C=Cc2ccnc3ccccc23)cc1N | · | · | · | -1 | 8% | 0%
Cc1cccc(-c2nc3nc(C)cc(NC(C)c4ccccc4)n3n2)c1 (stereo unspecified) | · | · | ? | · | 4% | 5%
COc1ccc(OC2=NS(=O)(=O)c3ccccc32)cc1 | 7%[65.3 µM] | · | 4%[65.3 µM] | · | · | ·
COc1ccc(-c2nnn(Cc3ccccc3)n2)cc1 | ? | ? | 4% | 0 | 3% | 10µM*
O=C(Nc1cnccn1)c1cccs1 | · | ? | 3% | 2 | 4% | 41%
O=C(Nc1ccc([N+](=O)[O-])cc1)c1ccc(Cn2cc([N+](=O)[O-])cn2)cc1 | 18µM* | 15% | -14% | 1 | 0% | -21%
O=C(NCc1ccco1)Nc1ccc(Br)cc1 | -16% | 9% | -19% | -1 | 6% | ?
O=C(C1CC1)N1CCN(c2nc3c(F)cc(F)cc3s2)CC1 | · | · | 2% | · | 4% | ?
O=C(c1cnc(N2CCOCC2)c2ccccc12)N1CCN(c2ccccc2F)CC1 | · | · | 6% | · | 1% | ·
COc1ccccc1NC(=O)C(OC(=O)CNC(=O)c1ccccc1)c1ccccc1 (stereo unspecified) | 13% | · | -1% | · | · | ·
Cc1ccc(C)c(S(=O)(=O)C(C#N)c2nc3ccccc3nc2N2CCCC2)c1 (stereo unspecified) | 8% | 6% | 2% | 0 | 0% | 0%
CCCc1nc([N+](=O)[O-])c(S(=O)(=O)c2ccccc2)n1CC(C)C | 1% | -13% | -12% | -4 | 5.6µM* | -72%
CCOc1ccc(C(=O)c2cn(CC(=O)Nc3cccc(OC)c3)c3cc4c(cc3c2=O)OCCO4)cc1 | -17% | · | -9% | · | 0% | -13%
O=[N+]([O-])c1cccc(S(=O)(=O)Nc2ccc(Cc3ccncc3)cc2)c1 | 16µM* | 2% | 2% | 1 | 0% | -17%
COc1ccc(CCNC(=O)CCc2c(C)c3cc4c(C)coc4c(C)c3oc2=O)cc1OC | -5% | · | 0% | · | 1% | ·
CCOc1cc(C(=O)NCc2ccco2)cc(OCC)c1OCC | 2% | · | -6% | 0 | 6% | -3%
CCc1ccc(/C=C/C(=O)c2c(C)cc(C)[nH]c2=O)cc1 | 18µM* | -29% | -23% | -1 | -2% | -83%
Cc1ccc(/C=C/C(=O)NCc2cccs2)c(C)c1 | ? | 6% | 3% | -2 | 5% | 10µM*
CC(C)CS(=O)(=O)c1oc(-c2ccc(F)cc2)nc1S(=O)(=O)c1ccccc1 | 23µM* | · | ? | · | -6% | ·
COc1ccc([C@H]2Cc3cccc(O)c3C(=O)O2)cc1O | 4% | 9% | -2% | 0 | ? | 0%
N#CCC(=O)N/N=C/c1ccc(OCc2ccccc2)cc1 | ? | 8% | 1% | -1 | 2% | 7.9µM*
Cc1cccc(NC(=O)c2c(NC(=O)C(F)(F)F)sc3c2CCCCC3)c1 | 2.6µM* | · | ? | · | -3% | ·
CCOC(=O)c1[nH]c(C)c(CCC(=O)Nc2ccc(C(C)=O)cc2)c1C | · | · | 11% | · | 0% | ·
Cc1ccc(-c2nnc(-c3cccnc3)o2)cc1 | ? | ? | 0% | -2 | 0% | 4.5µM*
